The panel holds about 83,000 compounds, 20% with a hit somewhere; the sample as a whole holds those more often.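 In brief: 96-well plates, 48 h treatment, single concentration, percent growth endpoint.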 Values without a mark were called inactive. The source made the active and inactive calls. Rule for the calls: active = growth percent below 10; inactive = the rest.

The first assay deals with U251 CNS. As to the kind of experiment: NCI-60 one-dose screen, 48 h (100 = growth as untreated, 0 = no growth, -100 = all killed). Particulars: 10 µM unless noted.
As to `COc1cc(Oc2cc(-c3cccnc3)ccc2NC(=O)Nc2ccc(F)cc2F)cc(OC)c1OC`, the growth is 92.2%.
For the molecule `O=C(/C=C/c1ccccc1Cl)c1ccc(O)cc1`, the growth is 31.4%.
Take `CN1CCN(Cc2ccc(NC(=O)c3[nH]ncc3Nc3ccnc4ccnn34)cc2)CC1`: the growth is 62%.
For the molecule `Cc1cc(C(C)(C)c2cc(C)c(O)c(CN(C)C)c2)cc(CN(C)C)c1O`, the growth is 67.8%.

For the next assay, the system named is PC-3 prostate. The assay is described as above. To be noted: 10 µM unless noted.
As to `CCCCCCCCCCSc1ncnc2nc[nH]c12`, the growth is 79.8%.
Take `Clc1ccc2c(Nc3ccc4oc(NCCN5CCCC5)nc4c3)ccnc2c1`: the growth was 79.9%.
As for `CCN(CC)CCCNCCCNc1cc(OC)cc2cccnc12`, the growth was 82.4%.
For `CCCCCCCCCCCCNc1ncnc2[nH]ncc12`, the growth is 69.7%.
With `CCCCCCCC/C=C/CCCCCCCC1=NC(C)(C)CN1CCO`, the growth was 22.8%.
`c1cncc(CNc2ccccc2-c2nnc(Nc3ccc4c(c3)OCO4)o2)c1`: the growth was 27.9%.
Regarding `CCCCCCCCCCCCCCCCN=C(CC(=O)O)C(=O)O`, the growth is 91.9%.
`c1ccc(N2CCN(c3nncc4ccccc34)CC2)nc1`: the growth is 101%.
On to `O=c1[nH]c(Cl)nc2c1cnn2-c1ccccc1`, for which the growth was 76.6%.
For `CN(CC(=O)N(Cc1ccc(C2CCCCC2)cc1)c1ccc(C(=O)O)cc1)S(=O)(=O)c1c(F)c(F)c(F)c(F)c1F`, the growth was 10.4%.
For `COc1ccc(C2CC(c3cccc(Nc4ccnc5cc(Cl)ccc45)c3)=NN2C=O)cc1` (stereo not given), the growth was 25.7%.
With `CCCCCCCCCCCCCCCCCC1=NC(C)(C)CN1CCO`, the growth was -52.4% (active).
For the molecule `COc1ccc(CCN2CCCN3C2=Nc2ccccc2S3(=O)=O)cc1`, the growth was 38.5%.
On to `CCC(C)(C)C(=O)O[C@H]1C[C@@H](C)C=C2C=C[C@H](C)[C@H](CC[C@@H]3C[C@@H](O)CC(=O)O3)[C@H]21`, for which the growth was 33.9%.
With `O=C1C(=O)c2ccc(Br)cc2-c2cc(Br)ccc21`, the growth was 83.7%.
In the case of `COc1ncc(-c2ccc3nccc(C#CCN4CCN(S(C)(=O)=O)CC4)c3c2)cc1NS(=O)(=O)c1ccc(F)cc1F`, the growth is 0.156% (active).
As for `COc1ccc2c3c(c(OCCCN(C)C)nc2c1)-c1ccc(Cl)cc1C3=O`, the growth was -19.5% (active).
For `C=C(C[C@](O)(C(=O)/C=C/c1ccc(Cl)cc1)C(=O)OC)c1ccccc1`, the growth was 65.4%.
Turning to `Nc1ccc(C2=Nc3cccc4cccc(c34)S2)cc1`, the growth was 71.6%.
On to `COc1cc(C2CC(c3ccc(C)cc3)=NN2C(C)=O)ccc1Oc1ccnc2cc(Cl)ccc12` (stereo not given), for which the growth is 67.9%.
Still for that read-out and setting: the figure for `O=C(Nc1ccc(Cl)cc1Cl)Nc1ccc(-c2cccnc2)cc1N1CCC(CO)CC1` is 16.6%.
On to `COc1cc(Oc2cc(-c3cccnc3)ccc2NC(=O)Nc2ccc(F)cc2F)cc(OC)c1OC`, for which the growth is 84.3%.
Consider `CN1CCN(Cc2ccc(NC(=O)c3[nH]ncc3Nc3ccnc4ccnn34)cc2)CC1`, for which the growth was 55.9%.
As for `Cc1cc(C(C)(C)c2cc(C)c(O)c(CN(C)C)c2)cc(CN(C)C)c1O`, the growth is 80%.
Consider `N#Cc1c(N)[nH]c(S)c1C#N`, for which the growth was 87.9%.

The subject of the next assay is SK-MEL-5 melanoma. The description is as above. Particulars: 10 µM unless noted.
Turning to `c1cnc2ccc3ncccc3c2c1`, the growth is 106%.
The same measure, in the same setting: the value for `CCCCCCCCCCSc1ncnc2nc[nH]c12` was 56.4%.
Same read-out and setting: the value for `Clc1ccc2c(Nc3ccc4oc(NCCN5CCCC5)nc4c3)ccnc2c1` was 99.1%.
With `CCN(CC)CCCNCCCNc1cc(OC)cc2cccnc12`, the growth is 92.1%.
The same measure, in the same setting: the figure for `CCCCCCCCCCCCNc1ncnc2[nH]ncc12` is 36.1%.
As to `CCCCCCCC/C=C/CCCCCCCC1=NC(C)(C)CN1CCO`, the growth was 3.21% (active).
In the case of `O=C(CN1CCCCC1)Sc1nnc2sc3ccccc3n12`, the growth was 99.2%.
Regarding `c1cncc(CNc2ccccc2-c2nnc(Nc3ccc4c(c3)OCO4)o2)c1`, the growth is -4.21% (active).
The same measure, in the same setting: the figure for `CC(=O)NC1(C(=O)O)CCCC1` is 112%; for `CCCCCCCCCCCCCCCCN=C(CC(=O)O)C(=O)O` it is 113%; for `c1ccc(N2CCN(c3nncc4ccccc34)CC2)nc1` it is 97.5%.
Still for that read-out and setting: the value for `O=c1[nH]c(Cl)nc2c1cnn2-c1ccccc1` was 96.5%; that for `ClC1=C(Cl)C(Cl)=C(Cl)C1=C/C=C/c1ccccc1` was -97.3% (active).
The same measure, in the same setting: the value for `CN(CC(=O)N(Cc1ccc(C2CCCCC2)cc1)c1ccc(C(=O)O)cc1)S(=O)(=O)c1c(F)c(F)c(F)c(F)c1F` was 86.6%; that for `COc1ccc(C2CC(c3cccc(Nc4ccnc5cc(Cl)ccc45)c3)=NN2C=O)cc1` (stereo not given) was 14%.
As for `CCCCCCCCCCCCCCCCCC1=NC(C)(C)CN1CCO`, the growth is -65.3% (active).
Consider `COc1ccc(CCN2CCCN3C2=Nc2ccccc2S3(=O)=O)cc1`, for which the growth was 35.9%.
On the same count and under the same terms, the figure for `CCOC(=O)c1cc(-c2cccnc2)nc2c(Cl)cc(Cl)cc12` is 101%; for `O=C1C(=O)c2ccc(Br)cc2-c2cc(Br)ccc21` it is 63.3%; for `CCOC(=O)c1c(C)c(C(=O)OCC)n(C)c1C` it is 126%.
Consider `COc1ncc(-c2ccc3nccc(C#CCN4CCN(S(C)(=O)=O)CC4)c3c2)cc1NS(=O)(=O)c1ccc(F)cc1F`, for which the growth is -92.3% (active).
Take `COc1ccc2c3c(c(OCCCN(C)C)nc2c1)-c1ccc(Cl)cc1C3=O`: the growth is 39.2%.
Turning to `CC1=CC(=O)C(C(C)=Nc2ccccc2Cl)C(=O)O1` (stereo not given), the growth was 120%.
Turning to `C=C(C[C@](O)(C(=O)/C=C/c1ccc(Cl)cc1)C(=O)OC)c1ccccc1`, the growth was 76%.
Take `Nc1ccc(C2=Nc3cccc4cccc(c34)S2)cc1`: the growth is 88.9%.
Consider `COc1cc(C2CC(c3ccc(C)cc3)=NN2C(C)=O)ccc1Oc1ccnc2cc(Cl)ccc12` (stereo not given), for which the growth is 91.1%.
Same read-out and setting: the figure for `CSc1ncc2ncn(C3OC(CO)C(O)C3O)c2n1` (stereo not given) is 129%; for `COc1ccc2nc3cc(Cl)ccc3c(Nc3cc(C(C)C)c(O)cc3C)c2c1` it is -91% (active).
As to `O=C(Nc1ccc(Cl)cc1Cl)Nc1ccc(-c2cccnc2)cc1N1CCC(CO)CC1`, the growth is 27.4%.
Regarding `COc1ccc2c(c1)C(=O)c1c-2c(OCCCN(C)C)nc2cc(Br)ccc12`, the growth is 87.4%.
Consider `CC(O)c1nc2c(c(=O)n(C)c(=O)n2C)n1C` (stereo not given), for which the growth was 104%.
As to `COc1cc(Oc2cc(-c3cccnc3)ccc2NC(=O)Nc2ccc(F)cc2F)cc(OC)c1OC`, the growth was 92.6%.
The same measure, in the same setting: the value for `O=C(/C=C/c1ccccc1Cl)c1ccc(O)cc1` was 58.1%; that for `CN1CCN(Cc2ccc(NC(=O)c3[nH]ncc3Nc3ccnc4ccnn34)cc2)CC1` was 71.6%.
Turning to `Cc1cc(C(C)(C)c2cc(C)c(O)c(CN(C)C)c2)cc(CN(C)C)c1O`, the growth is 85.8%.
Consider `N#Cc1c(N)[nH]c(S)c1C#N`, for which the growth was 96.9%.

The values above are taken from PubChem BioAssay (NCI).
